Assay results published in the supplement of paper PMC6555819.

Experiments:
Assay in all cases: PBM binding z-score (relative to random genomic background probes); higher = stronger binding; sequences stand for … in GC…GCGATTGACAGCGTAGAATGAAGG
[1] = test system: FXR:RXRa (NR concentration 270 nM, RXRa partner concentration 90 nM)
In short: (§1)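 Scanned fluorescence from custom Agilent 4×180K protein-binding microarrays was regression-normalized. Binding z-scores use random background probes as reference. Ligand-free nuclear receptor dimers were incubated on the arrays for 1 h and detected with antibodies against each partner (one per run).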

[2] = test system: LXRa:RXRa (NR concentration 270 nM, RXRa partner concentration 90 nM)
In short: as §1

[3] = test system: LXRa homodimer (NR concentration 270 nM)
In short: as §1

[4] = test system: LXRb:RXRa (NR concentration 270 nM, RXRa partner concentration 90 nM)
In short: as §1

[5] = test system: LXRb homodimer (NR concentration 270 nM)
In short: as §1

[6] = test system: PPARa:RXRa (NR concentration 270 nM, RXRa partner concentration 90 nM)
In short: as §1

[7] = test system: PPARg:RXRa (NR concentration 180 nM, RXRa partner concentration 90 nM)
In short: as §1

[8] = test system: PPARg:RXRa 270nM:90nM, anti-RXR (NR concentration 270 nM, RXRa partner concentration 90 nM)
In short: as §1

[9] = test system: PPARg:RXRa 30nM:10nM, anti-RXR (NR concentration 30 nM, RXRa partner concentration 10 nM)
In short: as §1

[10] = test system: PPARg:RXRa 90nM:30nM, anti-RXR (NR concentration 90 nM, RXRa partner concentration 30 nM)
In short: as §1

[11] = test system: PPARg:RXRa DBDmut IVT, anti-RXR (DBD mutation: RXRa K156A/R161A, NR concentration 270 nM, RXRa partner concentration 90 nM)
In short: as §1

[12] = test system: PPARg:RXRa IVT, anti-PPARg (NR concentration 270 nM, RXRa partner concentration 90 nM)
In short: as §1

[13] = test system: PPARg DBDmut:RXRa IVT, anti-PPARg (DBD mutation: PPARg1 K132A/R137A, NR concentration 270 nM, RXRa partner concentration 90 nM)
In short: as §1

[14] = test system: PPARg DBDmut IVT, anti-PPARg (DBD mutation: PPARg1 K132A/R137A, NR concentration 270 nM)
In short: as §1

[15] = test system: PPARg homodimer (NR concentration 180 nM)
In short: as §1

[16] = test system: PXR:RXRa (NR concentration 270 nM, RXRa partner concentration 90 nM)
In short: as §1

[17] = test system: PXR homodimer (NR concentration 270 nM)
In short: as §1

[18] = test system: RARa:RXR (NR concentration 270 nM, RXRa partner concentration 90 nM)
In short: as §1

[19] = test system: RARa homodimer (NR concentration 270 nM)
In short: as §1

[20] = test system: RARb:RXRa (NR concentration 270 nM, RXRa partner concentration 90 nM)
In short: as §1

Sequence	PBM binding z-score [1]	PBM binding z-score [2]	PBM binding z-score [3]	PBM binding z-score [4]	PBM binding z-score [5]	PBM binding z-score [6]	PBM binding z-score [7]	PBM binding z-score [8]	PBM binding z-score [9]	PBM binding z-score [10]	PBM binding z-score [11]	PBM binding z-score [12]	PBM binding z-score [13]	PBM binding z-score [14]	PBM binding z-score [15]	PBM binding z-score [16]	PBM binding z-score [17]	PBM binding z-score [18]	PBM binding z-score [19]	PBM binding z-score [20]
ATCTCTAGGCAACCAAGTTCAGTGAATGCCGAAC	0.291	0.227	0.263	0.113	0.281	0.303	0.114	0.0403	-0.317	0.0136	0.769	0.547	0.416	0.473	-0.0686	1.68	1.43	0.461	-0.516	0.951
AATACAGGGTCATCGTAGGCCTGAGTACGCACAG	7.54	5.77	1.91	4.6	1.13	5.95	6.49	5.92	2.71	4.74	2.91	4.07	1.77	1.33	2.11	4.23	0.334	4.79	0.501	4.43
AAGACAGGGTCATCGTAGGCCAGAGTACGCACAG	7.28	5.76	0.0665	4.06	0.0441	6.02	5.91	5.77	2.38	3.94	1.48	2.99	0.884	0.174	1.25	4.95	0.0301	4.92	0.453	4.23
CCGACTGGGGCAAAGGTTACAATACTCAGTACGA	1.77	1.65	0.0321	2.42	-0.618	5.62	12.1	9.57	11.1	11.3	4.99	6.06	0.209	0.0744	1.56	2.63	-0.0818	4.23	0.27	2.55
AATACAGGGTCACCAGGCCAGAGTAGGTACGAAT	7.09	5.86	0.943	4.55	0.722	6.07	8.01	6.75	3.76	5.35	3.62	5.06	1.5	0.986	2.07	4.02	0.26	5.4	0.737	4.53
CAAACTAGGTCACAGGTCAAAGTCGAGCCAACCA	6.7	5.19	3.25	4.68	1.16	6.88	12.3	9.67	10.4	11	8.4	9.27	4.16	4.09	4.17	4.41	0.711	5.81	0.827	4.7
GCGTCTGGGGCATCAGCAGGTTACCATAACTTAA	-0.332	-0.363	-0.529	0.524	-0.962	0.996	0.169	0.239	-0.644	-0.174	2.39	1.72	-0.946	-0.371	0.169	-0.00705	-0.377	0.336	-0.422	0.978
